Screening data (PubChem BioAssay)
In the library only some 2.4% were active in any assay of this set; here they are far more common.
D2 PAM-1: Beta-Arrestin HTS for Positive Allosteric Modulators of the Human D2 Dopamine Receptor: Potentiators; D(2) dopamine receptor (Homo sapiens), P14416; DiscoveRx D2 beta-arrestin cells, luminescence, 90 min; 100% = 57 uM dopamine signal; potentiation, % (concentration not given with the values); 0.23% of 360,000 active; in the data active = potentiation above about 50%
Target sequence (P14416 whole entry, looked up): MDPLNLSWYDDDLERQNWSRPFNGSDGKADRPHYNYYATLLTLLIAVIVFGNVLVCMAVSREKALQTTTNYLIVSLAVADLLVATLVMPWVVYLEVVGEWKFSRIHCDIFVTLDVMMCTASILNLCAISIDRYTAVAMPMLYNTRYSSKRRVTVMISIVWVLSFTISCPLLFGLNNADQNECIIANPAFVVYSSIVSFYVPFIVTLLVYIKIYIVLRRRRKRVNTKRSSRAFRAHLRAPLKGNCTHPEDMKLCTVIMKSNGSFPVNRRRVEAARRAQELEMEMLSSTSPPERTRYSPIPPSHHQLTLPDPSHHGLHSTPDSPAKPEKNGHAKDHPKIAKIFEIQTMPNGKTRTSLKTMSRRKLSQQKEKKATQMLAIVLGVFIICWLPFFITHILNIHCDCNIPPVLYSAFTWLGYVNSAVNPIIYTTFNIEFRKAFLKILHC
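PathHunter D2 cells, attached overnight at 37 deg C, received compound in DMSO plus dopamine at EC20 (50 nM final) for 90 min at 37 deg C. Beta-arrestin recruitment was read as luminescence after 1 h with detection reagent at ambient temperature.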
D2 ag-1: HTS Assay for Allosteric Agonists of the Human D2 Dopamine Receptor: Primary Screen for Agonists; D(2) dopamine receptor (Homo sapiens), P14416; HEK293 T-REx D2 cells, calcium flux agonist mode; activation, % at 2 µM; 0.53% of 340,000 active; AID 485358, 2010;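 active = activation over 3 SD above normal in the single-dose calcium agonist read, cut at about 30% in these data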; note: 0% is about no effect
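In this primary screen, compounds producing a positive calcium signal within 180 s of addition to tetracycline-induced, force-coupled HEK293 Trex D2 cells are flagged; cells are dye-loaded with a no-wash calcium kit beforehand.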
D2 ag-2: Beta-Arrestin HTS for Positive Allosteric Modulators of the Human D2 Dopamine Receptor: Agonists; DiscoveRx PathHunter D2 beta-arrestin, luminescence, 90 min; 100% = 57 uM dopamine signal; activation, % (test concentration not listed); 0.084% of 360,000 active; AID 624465, 2012; in the data active = activation above about 40%
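Agonist mode: compounds alone added to overnight-plated D2 PathHunter cells for 90 min at 37 C, with 57 uM final dopamine (EC100) defining full response. Beta-arrestin recruitment detected by chemiluminescent reagent, read after 1 h at ambient temperature.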
D2 PAM-2: HTS Assay for Positive Allosteric Modulators of the Human D2 Dopamine Receptor: Primary Screen for Potentiators | D(2) dopamine receptor (Homo sapiens), P14416 | HEK293 T-REx D2, calcium flux, EC20 dopamine potentiation | potentiation, % at 10 µM | 0.34% of 340,000 active;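 active = potentiation over 3 SD above the plate norm, cut at about 30% in these data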; note: 0% is about no effect
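Tetracycline-induced Hek293 Trex D2 cells, force-coupled to calcium, loaded with no-wash calcium dye. Compound added with 180 s kinetic read for agonism, then EC20 dopamine and a further 180 s read for potentiation.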
D2 antagonist: HTS Assay for Allosteric Antagonists of the Human D2 Dopamine Receptor: Primary Screen for Antagonists. 2% of 340,000 active. HEK293 TREx D2 cells, calcium flux, dopamine EC80. inhibition, % at 10 µM; in the data active = inhibition above about 30%; inactive = below that, where a call was filed; note: 0% is about no effect
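In this primary screen, negative modulation is detected by tracking calcium flux after an EC80 dopamine challenge in inducible HEK293 T-REx D2 cells preexposed to test compound for 180 s.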
The depositor's hits bear a star; . = no result given.

SMILES	D2 PAM-1	D2 ag-1	D2 ag-2	D2 PAM-2	D2 antagonist
O=C(NCc1nnc(SCC(=O)N2CCCC2)o1)c1c(F)cccc1F	16	2	-3	-8	32*
COc1ccc(OCC(=O)NCCCN2CCOCC2)cc1	-4	1	2	-4	32*
CCOc1ccccc1/C=C/c1onc(C)c1S(=O)(=O)N1CCC(C(=O)N(CC)CC)CC1	-21	-1	-1	-24	56*
O=C(c1ccc2c(=O)n(CCc3ccccc3)c(=O)[nH]c2c1)N1CCN(c2ccc(Cl)cc2)CC1	.	0	.	5	.
Cc1ccc(CN2C(=O)CCSc3ccc(Cl)cc32)cc1	-3	1	-3	-4	-6
CC(C)OC(=O)c1c(NC(=O)CCn2nnc3ccccc32)sc2c1CCCC2	3	4	0	.	37*
Cc1c(C(=O)Nc2ccc(-n3c(C)nc4ccccc4c3=O)cc2)cccc1[N+](=O)[O-]	.	-5	.	2	.
Cc1ccc(NC(=O)c2nc(S(C)(=O)=O)ncc2N(Cc2ccccc2)Cc2ccco2)c(C)c1	.	3	.	-4	.
O=C(Nc1cccc(F)c1)NC1CCN(Cc2ccccc2)CC1	-18	0	-3	-29	89*
Cc1csc(=O)n1CCC(=O)OCC(=O)Nc1ccc(C(N)=O)cc1	-1	0	-5	-4	-3
O=C(O)c1ccc(Nc2nc3ccccc3c3nncn23)cc1	.	.	.	29	.
Cc1ccc(C(=O)NNc2ncnc3c2cnn3C)cc1	-10	0	-2	12	31*
COC(=O)C1=CO[C@@H](O[C@@H]2O[C@H](CO)[C@@H](O)[C@H](O)[C@H]2O)C2C(CO)=CCC12 (stereo not given in full)	-50	.	2	.	.
COc1ccc(C)c2sc(N3CCN(C(=O)c4ccco4)CC3)nc12	.	0	.	12	.
Cc1c(C(=O)Nc2cccc(Cl)c2)oc2ccc(S(=O)(=O)N(C)C3CCCCC3)cc12	.	.	.	-3	.
Clc1ccccc1OCCN1CCC(Cc2ccccc2)CC1	-14	0	1	-20	63*
CN(C)Cc1nc2c(c(=O)[nH]1)C1(CCCCC1)Cc1ccccc1-2	-16	1	-3	-5	37*
COc1ccc(C(=O)Nc2cc(C)c(NC(=O)c3ccccn3)cn2)cc1	-3	0	-2	35*	-24
COc1cc(Nc2cc(C)nc3ncnn23)cc(OC)c1OC	0	0	1	-22	32*
O=C1CC(c2c(Cl)cccc2Cl)c2c(ccc3ccccc23)N1 (stereo not given)	.	0	.	2	.
COc1ccc(N(Cc2cc3ccccc3[nH]c2=O)S(=O)(=O)c2ccc(OC)cc2)cc1	-44	-2	-2	-24	9
CCC1CCCCN1C(=O)c1nn(-c2ccc(C)cc2)c(=O)c2c1c1ccccc1n2C (stereo not given)	.	-1	.	23	.
CCOc1ccc(C(=O)c2cn(CC(=O)Nc3ccc(F)cc3)c3cc4c(cc3c2=O)OCO4)cc1	.	.	.	5	.
COC(=O)c1c(NS(=O)(=O)c2cccs2)sc2c1CCCC2	-2	0	-2	9	41*
Cc1cc(C)c(S(=O)(=O)N/N=C/c2ccc3c(c2)OCO3)c(C)c1	-22	9	3	-21	74*
CCOc1ccc(N(C)C(=O)c2oc(=O)c3ccccc3c2-c2ccccc2)cc1	.	0	.	.	.
O=C(N/N=C/c1cccc(Oc2ccc([N+](=O)[O-])cc2[N+](=O)[O-])c1)c1cncc(Br)c1	85*	-1	7	23	5
O=C(CN(CCCN1CCOCC1)C(=O)Cn1nnc(-c2ccc(F)cc2)n1)NC1CCCCC1	-14	1	-4	-10	1
CC1CC(=O)C2=C(C1)Nc1ncnn1C2c1ccccc1 (stereo not given)	-4	1	-2	34*	9
